For 40 compounds, Potency and activity change, negative = cytotoxic results are on record in PubChem BioAssay (NCATS).

SMILES strings stand for the structures. Results filed as inconclusive are left out. Where a call stands in place of a potency, no number is given. Unmarked numbers belong to inactive results. Active and inactive are the calls of the source. Calls come from the whole dose curve; as a rule, active = well fitted cell-killing curve with a large enough effect; inconclusive = small, poorly fitted or top-dose-only effect; inactive = no such curve, though single readings can be large or run the other way.
Potency is the fitted concentration of half-maximal effect.

This experiment is described as follows: qHTS of pediatric cancer cell lines to identify multiple opportunities for drug repurposing: Primary screen for SK-N-SH cells (AID 1347098). Note: nearly all actives have a fitted effect of over 65% in size. The conditions noted are these: SK-N-SH viability, CellTiter-Glo luminescence, 48 h; series mostly up to 57 µM. The source says: Drug repurposing or repositioning has been offered as a strategy for drug development in oncology programs. This approach has special potential for childhood cancers and other rare or orphan diseases, where the expected return on new drug development has been a disincentive to pharmaceuticals.
In this project we exploit the poly-pharmacology of drugs to discover new indications via phenotypic screening of a panel of 19 well-characterized cell lines derived from solid tumors seen in children and adolescents. The goal is to identify approved drugs with previously unrecognized anticancer properties that has the potential to reveal new mechanisms and biological processes involved in carcinogenesis or drug resistance. We employed a titration-based paradigm (quantitative high-throughput screening or qHTS), where all compounds were tested at multiple concentrations for their effect on cell viability. Concentration-response curves (CRCs) were derived directly from the primary screen, and both potency and efficacy values were used to identify compounds with robust bioactivity profiles. We screened the NIH Chemical Genomics Center (NCGC) Pharmaceutical Collection (NPC) and Mechanism Interrogation Plate (MIPE) small molecule collections of approved and investigational compounds against these cell lines; and measured metabolically active cells after 48 hours of compound treatment as a proxy for cell viability.
Assay Submitter: Nathalia J. Martinez, National Center for Advancing Translational Sciences, National Institutes of Health, Rockville, MD, USA; email: natalia.martinez@nih.gov
[1] Shen, M et al. Quantitative high-throughput phenotypic screening of pediatric cancer cell lines identifies multiple opportunities for drug repurposing. Oncotarget 2017 Dec 19;9(4):4758-4772. PMID 29435139.
The cells were obtained from University of North Carolina (UNC), Pediatric Preclinical Testing Program (PPT), and Coriell Institute (CI).
qHTS cell viability assay:
Cells were assayed in growth media at a density of 500-1,000 cells/well. Five microliters of cells were dispensed into 1,536-well, white, solid-bottom, TC-treated plates (Greiner Bio One) using a multidrop dispenser and incubated at 37 degrees C, 5% CO2, under a humidified atmosphere for 5 hours. Twenty-three nanoliters of compounds and controls (neutral control DMSO or positive control bortezomib at final concentration of 2.3 µM) were subsequently transferred by Kalypsys pintool. For primary screens, the MIPE collection was tested at 11-point dilutions (final concentrations range from 0.78 nM to 46 µM) and the NPC collection at 8-point dilutions (final concentrations range from 0.59 nM to 46 µM). Compounds tested in follow-up screens were assayed at 11-point dilutions. Cells were incubated for 48 hours, followed by addition of 3 µL of CellTiter-Glo (Promega). After a 15 min incubation at room temperature, samples were analyzed for luminescence intensity using a ViewLux High-throughput CCD imager equipped with clear filters.
Consider `CC[C@H](C=C[C@@H](C)[C@H]1CC[C@H]2[C@@H]3CC=C4C[C@@H](O)CC[C@]4(C)[C@@H]3CC[C@]12C)C(C)C`, for which the Potency entry is “inactive”.
For the compound `O=C(O)C1=NC(C(=O)O)CC(C=CN2c3cc(O)c(OC4OC(CO)C(O)C(O)C4O)cc3CC2C(=O)O)=C1` (stereo not given), the Potency result is “inactive”.
In the case of `Nc1ccn([C@@H]2O[C@H](CO)[C@@H](O)[C@H]2O)c(=O)n1`, the Potency result is “inactive”.
Take `CN1N=C(N)c2cn([C@@H]3O[C@H](COP(=O)(O)O)[C@@H](O)[C@@H]3O)c3ncnc1c23`: the Potency was 21.5 µM (active).
As to `COc1ccc2c(c1)c(C1=C(c3c[nH]c4ccccc34)C(=O)NC1=O)cn2CCCN(C)C`, the Potency is 21.5 µM (active).
Consider `O=C(NCCCCN1CCOCC1)c1cc2ccccc2o1`, for which the Potency was 30.4 µM (active).
`CC(=O)OCC(=O)[C@@]1(O)CC[C@H]2[C@@H]3CCC4=CC(=O)C=C[C@]4(C)[C@@H]3[C@@H](O)C[C@@]21C`: the Potency entry was “inactive”.
Same read-out and setting: as for `N#Cc1c(N(CC(=O)O)CC(=O)O)sc(C(=O)O)c1CC(=O)O`, the entry is “inactive”.
As to `CN[C@H]1[C@@H](O[C@@H]2[C@H](O[C@@H]3[C@@H](O)[C@@H](O)[C@@H](N=C(N)N)[C@@H](O)[C@@H]3N=C(N)N)O[C@H](C)[C@@]2(O)C=O)O[C@@H](CO)[C@@H](O)[C@H]1O`, the activity change, negative = cytotoxic is 18.9% [at 11.4 µM].
Consider `C[C@@H](NC(=O)c1ncnc(N)c1Cl)c1ncc(C(=O)Nc2cc(C(F)(F)F)c(Cl)cn2)s1`, for which the Potency was 19.2 µM (active).
The same measure, in the same setting: the value for `O=C(Nc1ncc(SCCN2CCCC2)s1)[C@]1(c2ccc(S(=O)(=O)C3CC3)cc2)C[C@@H]1C1CCCCC1` was “inactive”; that for `C=C[C@@H]1CN2CCC1C[C@@H]2C(O)c1ccnc2ccc(OC)cc12` (stereo not given in full) was “inactive”.
`COc1ccc2ccc(=O)oc2c1CC=C(C)C`: the Potency result was “inactive”.
Take `O=C(Nc1ccc(OC(F)(F)F)cc1)c1sccc1NCc1ccnc2ccccc12`: the Potency entry is “inactive”.
On the same count and under the same terms, the value for `OC1CCC(Nc2ncc3nc(Nc4c(F)cc(F)cc4F)n([C@@H]4CCOC4)c3n2)CC1` (stereo not given in full) was “inactive”.
In the case of `O=[N+]([O-])c1ccc(Nc2ccccc2-c2ccccc2)c2nonc12`, the Potency result is “inactive”.
In the case of `CCCCC(F)(F)[C@@]1(O)CC[C@H]2[C@H](CC(=O)[C@@H]2CCCCCCC(=O)O)O1`, the Potency result was “inactive”.
`C[C@@H]1O[C@@H](O[C@H]2CC[C@@]3(C)[C@H](CC[C@@H]4[C@H]3C[C@@H](O)[C@]3(C)[C@@H](C5=CC(=O)OC5)CC[C@]43O)C2)C[C@H](O)[C@@H]1O[C@H]1C[C@H](O)[C@H](O[C@H]2C[C@H](O)[C@@H](O)[C@@H](C)O2)[C@H](C)O1` (stereo in doubt): the Potency was 0.555 µM (active).
In the case of `Cn1cc(-c2ccc3nnc(Sc4ccc5ncccc5c4)n3n2)cn1`, the Potency entry was “inactive”.
`O=c1[nH]c(=O)n([C@H]2C[C@@H](O)[C@@H](CO)O2)cc1C(F)(F)F`: the Potency result was “inactive”.
Same read-out and setting: the value for `CCNC(=O)[C@H]1O[C@@H](n2cnc3c(N)nc(NCCc4ccc(CCC(=O)O)cc4)nc32)[C@H](O)[C@H]1O` was “inactive”; that for `OC[C@H]1O[C@@H](O[C@H]2[C@@H](O)[C@@](O)(CO)O[C@@H]2CO)[C@H](O)[C@@H](O)[C@@H]1O` was “inactive”; that for `Cc1cc(NC(=O)Nc2ccc(N(C)C)cc2)c2cc(F)cc(F)c2n1` was “inactive”.
Take `CN(C)CCOc1ccc(-c2nc(-c3ccc4c(c3)CCC4=NO)c(-c3ccncc3)[nH]2)cc1`: the Potency is 24.1 µM (active).
As to `Cc1cccc2c1CC[C@H](CN1CCC(c3c(Cl)cccc3Cl)CC1)C[C@@H]2O`, the Potency entry was “inactive”.
On the same count and under the same terms, the value for `CC(C)(C)c1nc(-c2cccc(NS(=O)(=O)c3c(F)cccc3F)c2F)c(-c2ccnc(N)n2)s1` was “inactive”.
For the compound `CNC(=O)c1c(-c2ccc(F)cc2)oc2cc(N(CCO)S(C)(=O)=O)c(C3CC3)cc12`, the Potency was 30.4 µM (active).
Still for that read-out and setting: as for `COc1cc(Nc2nc3ccccc3nc2NS(=O)(=O)c2ccc(NC(=O)c3ccc(C)c(OC)c3)cc2)cc(OC)c1`, the figure is 24.1 µM (active); as for `COc1cc2nccc(Oc3ccc(NC(=O)Nc4ccc(F)cc4F)c(F)c3)c2cc1OC`, “inactive”.
In the case of `Cc1ccccc1C(=O)c1ccc(Nc2ccc(Br)cc2N)cc1Cl`, the Potency result was “inactive”.
The same measure, in the same setting: the value for `OCCn1cc(-c2ccc3c(c2)CCC3=NO)c(-c2ccncc2)n1` was 19.2 µM (active); that for `Cc1c(C(=O)Nc2ccc(N3C[C@@H](C)O[C@@H](C)C3)nc2)cccc1-c1ccc(OC(F)(F)F)cc1` was 3.41 µM (active); that for `CNC(=O)c1cc(COc2nnc(Nc3ccc(Cl)cc3)c3ccoc23)ccn1` was “inactive”.
With `COc1c(C)cnc(Cn2cnc3c(Cl)nc(N)nc32)c1C`, the Potency was 0.341 µM (active).
For `O=C(CO)N1CCC(c2[nH]nc(-c3ccc(Cl)cc3)c2-c2ccncn2)CC1`, the Potency result is “inactive”.
Take `CCCCC[C@H](O)C=C[C@H]1[C@H](O)CC(=O)[C@H]1CC=CCCCC(=O)O`: the Potency entry was “inactive”.
Consider `Cc1cc(OCCCS(C)(=O)=O)cc(C)c1-c1cccc(COc2ccc3c(c2)OC[C@H]3CC(=O)O)c1`, for which the Potency result is “inactive”.
As to `CC=C1C2C=C(C)CC1(N)c1ccc(=O)[nH]c1C2` (stereo not given), the Potency entry is “inactive”.
`CC[C@H](C)n1cc(C)c2c(C(=O)NCc3c(C)cc(C)[nH]c3=O)cc(-c3ccc(N4CCNCC4)nc3)cc21`: the Potency was 6.07 µM (active).
For the compound `CC(C)(OCc1nn(Cc2ccccc2)c2ccccc12)C(=O)O`, the Potency was 30.4 µM (active).
